# Rows were chosen to be rich in hits. Some 11% of all compounds tested hit in one or more screens of this group.
# G9a inh – G9a (human) methyltransferase inhibition; Q96KQ7; G9a H3K9 monomethylation, AlphaScreen, 2 h; Potency, µM (titrated, usually from 102 µM), for inactives: top-dose activity, negative = inhibition, usual class: inhibitors; 8.8% of 350,000 active; AID 504332; further: on the % scale 0 is the no-effect control and ±100 the full control effect; nearly all actives have a fitted effect of over 75% in size
#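 Quantitative HTS format: methyltransferase activity on a biotin-tagged H3K9 peptide is measured by AlphaScreen, using a rabbit anti-monomethyl-H3K9 antibody with streptavidin donor and anti-IgG acceptor beads. Final levels are 20 nM enzyme, 500 nM peptide, 20 uM SAM; 2 h RT.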
# HP1b chromo inh – HP1-beta chromodomain-methylated histone interaction inhibition; P83916; AlphaScreen HP1-beta / biotin-H3K9me3 peptide binding; Potency, µM (top dose mostly 114 µM), without a hit: top-dose activity change, negative = inhibition, hits mostly inhibitors; 0.56% of 390,000 active; AID 540317; further: nearly all actives have a fitted effect of over 70% in size
#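 AlphaScreen: HP1-beta (50 nM) preformed 30 min with biotin-H3(1-18)K9me3 peptide (50 nM) in PBS pH 7.4, 0.01% Tween-20. Compound added for 30 min at RT, then streptavidin donor/nickel chelate acceptor beads (10 ug/mL) for 30 min.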
# JMJD2A Tudor – JMJD2A Tudor domain (human) inhibition | O75164 | AlphaScreen JMJD2A-Tudor / H3K4me3 peptide binding | Potency, µM (doses to about 114 µM), inactives show at the highest dose activity change, negative = inhibition, hits mostly inhibitors | 4.4% of 390,000 active; further: on the % scale 0 is the no-effect control and ±100 the full control effect; nearly all actives have a fitted effect of over 50% in size
# Target sequence (O75164 whole entry, looked up, the tested form may be a part): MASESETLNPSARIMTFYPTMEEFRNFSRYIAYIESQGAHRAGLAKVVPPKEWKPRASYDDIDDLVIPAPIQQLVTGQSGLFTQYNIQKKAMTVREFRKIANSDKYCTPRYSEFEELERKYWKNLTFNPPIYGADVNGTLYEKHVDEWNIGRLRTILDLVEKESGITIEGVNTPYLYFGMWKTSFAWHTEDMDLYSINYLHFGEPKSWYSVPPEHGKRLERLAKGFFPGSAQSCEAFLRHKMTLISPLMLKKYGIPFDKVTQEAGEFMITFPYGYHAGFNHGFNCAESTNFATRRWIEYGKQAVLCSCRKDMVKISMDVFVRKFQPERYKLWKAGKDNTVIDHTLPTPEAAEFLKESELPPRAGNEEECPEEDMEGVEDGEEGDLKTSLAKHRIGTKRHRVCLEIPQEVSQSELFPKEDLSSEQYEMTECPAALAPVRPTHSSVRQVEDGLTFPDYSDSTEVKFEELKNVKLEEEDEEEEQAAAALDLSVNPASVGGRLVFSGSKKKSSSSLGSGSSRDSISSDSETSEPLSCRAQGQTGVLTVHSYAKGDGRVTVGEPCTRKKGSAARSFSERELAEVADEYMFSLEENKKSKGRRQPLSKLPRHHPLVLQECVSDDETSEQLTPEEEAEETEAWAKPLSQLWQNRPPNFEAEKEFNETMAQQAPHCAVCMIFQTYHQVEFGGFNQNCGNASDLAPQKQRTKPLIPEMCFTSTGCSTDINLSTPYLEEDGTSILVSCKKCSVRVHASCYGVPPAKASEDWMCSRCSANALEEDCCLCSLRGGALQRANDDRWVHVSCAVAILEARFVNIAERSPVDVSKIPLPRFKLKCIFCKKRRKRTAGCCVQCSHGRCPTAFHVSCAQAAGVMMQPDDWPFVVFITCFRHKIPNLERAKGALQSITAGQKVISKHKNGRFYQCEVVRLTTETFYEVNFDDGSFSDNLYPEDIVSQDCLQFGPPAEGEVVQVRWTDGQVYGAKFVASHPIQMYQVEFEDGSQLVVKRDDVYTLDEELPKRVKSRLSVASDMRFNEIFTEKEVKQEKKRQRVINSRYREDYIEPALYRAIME
# L3MBTL1 block – blocks human L3MBTL1 | Q9Y468 | AlphaScreen L3MBTL1–H3K9me1 peptide binding | Potency, µM (highest dose often 57.1 µM), without a hit: at the highest dose activity, negative = inhibition, hits mostly inhibitors | 0.66% of 230,000 active; further: on the % scale 0 is the no-effect control and ±100 the full control effect; nearly all actives have a fitted effect of over 60% in size
#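 L3MBTL1 50 nM + b-AHA-H3(1-15)K9me1 75 nM, 30 min RT; compound added, 30 min RT; streptavidin donor/Ni-chelate acceptor beads 10 ug/mL each final, 30 min RT dark; AlphaScreen read.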
# BAZ2B block – blocks human BAZ2B. Q9UIF8. AlphaScreen BAZ2B-H3K14Ac peptide displacement. 4.4% of 360,000 active. Potency, µM (doses to about 114 µM), for the others: at the highest dose activity change, negative = inhibition, hits mostly inhibitors; further: on the % scale 0 is the no-effect control and ±100 the full control effect; nearly all actives have a fitted effect of over 60% in size
#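 AlphaScreen displacement: compounds (up to 110uM) incubated 30 min at room temperature with a preformed 50 nM BAZ2B/50 nM biotinylated H3K14Ac peptide complex in PBS pH 7.4 with Tween-20. Donor and acceptor beads at 10 ug/mL final added, 20 min light-protected before reading.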
# Numbers without * were called inactive; ? = inconclusive; . = no result shown; [ ] = remark or other dose. The call rests on the fitted dose curve; in most records, active means well fitted inhibition curve with a large enough effect; inconclusive means small, poorly fitted or top-dose-only effect; inactive means no such curve, though single readings can be large or run the other way. Potency means the concentration at half of the fitted maximal effect.
SMILES,G9a inh,HP1b chromo inh,JMJD2A Tudor,L3MBTL1 block,BAZ2B block
COc1ccc(OC)c(S(=O)(=O)N2CCC(n3c(C)nc4cccnc43)CC2)c1,6.9%[59 µM],13.1%,13.3%,.,4.6%
O=C(Nc1cccc(S(=O)(=O)NC2=NCCC2)c1)c1ccccc1,.,33.9%,-4.2%,8.1%,.
CCOc1cc(C(=O)N2CC(=O)Nc3ccc(F)cc3C2c2ccccc2)cc(OCC)c1OCC (stereo not given),10.2%[59 µM],9.9%,-20.8%,.,3.2%
Cc1ccc(CN2C(=O)N/C(=C\c3ccc(-c4ccc(C(=O)O)cc4C)o3)C2=O)cc1,39.8µM*,-21.0%,?,?,39.8µM*
COc1ccc(-c2noc(CCC(=O)Nc3ccccc3Cl)n2)cc1OC,?,17.7%,-11.8%,.,-0.1%
CC1(C)Cc2c(ccc3ccccc23)/C(=C/C(=O)N2CCCCC2)N1,?,-11.8%,-57.7%,-9.4%,50.1µM*
CCCC[C@]12Cc3cc(C#N)ccc3C(O1)c1c(c3cc(F)ccc3oc1=O)O2,.,.,.,.,3.0%[22.9 µM]
COc1ccc(NS(=O)(=O)c2cc3[nH]c(=O)c(=O)[nH]c3cc2C)cc1OC,-25.6%[59 µM],39.9%,-5.1%,.,79.4µM*
COc1cc(F)cc(-c2ccc3c(c2)c(-c2cccs2)c(-c2cc(OC)cc(OC)c2)n3C)c1,6.1%[0.501 µM],37.5%,-4.9%,-4.7%,-2.6%
O=C(CCS(=O)(=O)c1ccccc1)Nc1nc2c(s1)COc1ccccc1-2,50.1µM*,12.6%,-27.2%,-1.2%,-37.4%
CC(C)c1ccc(O)c(NC(=S)NC(=O)c2ccc3c(c2)OCO3)c1,12.6µM*,-11.4%,?,.,?
Cc1cnn(CCC(=O)NNC(=S)Nc2ccc(F)cc2)c1,-1.5%,?,-8.9%,-1.1%,2.9%
CCN1CCN(C(=O)C(C)Nc2ccc(OC)cc2OC)CC1 (stereo not given),44.7µM*,1.6%,?,-8.4%,?
COc1ccccc1OCC(=O)N1CCN(S(=O)(=O)c2ccc(Cl)cc2)CC1,44.7µM*,24.8%,3.4%,-1.9%,8.8%
CCC(=O)C1=C(c2cccc(OC)c2)N(C(=O)CC)n2c(nnc2C2CCCCC2)S1,8.9%[59 µM],52.1%,29.2%,.,10.6%
Cc1ccc(CN2C(=O)c3ccccc3Sc3ccc(C(=O)NCc4ccco4)cc32)cc1,-4.9%[59 µM],16.6%,-31.2%,.,-12.5%
COc1ccc(NC(=O)CCC(=O)c2cccs2)cc1Cl,-0.9%,58.0%,-7.7%,.,7.1%
CN(C)c1ccc(C(CNC(=O)c2ccc(C#N)cc2)c2c[nH]c3ccccc23)cc1 (stereo not given),10µM*,?,39.8µM*,?,20µM*
CCN(C(=O)Cn1ncc2c(=O)oc3ccc(C)cc3c21)c1cc(OC)ccc1OC,?,-1.4%,?,.,?
O=C(COc1ccccc1F)N1CCN(S(=O)(=O)/C=C/c2ccccc2)CC1,44.7µM*,27.8%,-11.6%,6.1%,5.8%
CSc1ccc(-c2nc3cc(C)ccn3c2Nc2ccc(C)cc2)cc1,-2.2%[59 µM],-7.3%,-16.4%,.,-9.8%
CCCC(=O)C1C(=O)CC(C)(C)C(c2cc(C)no2)C1=O (stereo not given),?,9.7%,50.1µM*,9.8%,-11.5%
CCCCON1C(=O)c2cccc3cccc(c23)C1=O,11.1%,31.1%,5.8%,-3.7%,?
C=CCN(CC=C)c1ccc(N2C(=O)C3CCCCC3C2=O)cc1[N+](=O)[O-] (stereo not given),22.4µM*,-17.0%,?,.,?
O=C1C(Cl)=C(Nc2cccc(O)c2)C(=O)N1Cc1ccccc1,35.5µM*,?,44.7µM*,-5.9%,?
SMILES,G9a inh,HP1b chromo inh,JMJD2A Tudor,L3MBTL1 block,BAZ2B block
CCOC(=O)CC1C(=O)NCCN1C(=O)c1cc2c(=O)n3ccccc3nc2s1 (stereo not given),89.1µM*,.,.,.,5.3%
CCN1CCN(S(=O)(=O)c2ccc(Cl)c(C(=O)N(C)C(c3ccccc3)c3ccccc3)c2)CC1,8.91µM*,-1.8%,-30.5%,-5.7%,-38.0%
O=C(Nc1cc(S(=O)(=O)N2CCOCC2)ccc1N1CCCC1)c1ccc(Cl)cc1,1.78µM*,?,?,-9.5%,-5.2%
C=C1CC[C@H](O)C/C1=C/C=C1\CCC[C@]2(C)C([C@H](C)CCCC(C)(C)O)CC[C@@H]12 (stereo not given in full),22.1%[59 µM],.,.,.,.
COc1cc(CN2CCN(Cc3ccc(C(F)(F)F)cc3)CC2)cc(OC)c1OC,-1.6%[0.501 µM],?,20µM*,-5.3%[2.29 µM],17.8µM*
CCCCn1c(=O)[nH]c(=O)c2c1nc(-c1ccc([N+](=O)[O-])cc1)n2CC,?,27.0%,-2.7%,.,19.8%
CCOc1c2c(c(-c3ccc4c(c3)OCO4)c3cc(OC)c(OC)cc13)C(=O)OC2,.,-6.2%,-14.9%,.,.
N#Cc1ccc(CN2C(=O)c3ccccc3Sc3ccc(C(=O)OCc4ccco4)cc32)cc1,-6.9%[59 µM],14.0%[57 µM],-17.3%,.,-16.8%
CCn1c(-c2cccn(Cc3ccccc3)c2=O)n[nH]c1=S,31.6µM*,18.4%,?,7.6%,-2.0%
COCCN1CCN(C(=O)C2CCC(=O)N(CCc3cccc(F)c3)C2)CC1 (stereo not given),21.6%,23.2%,-7.5%,.,-0.7%
c1ccc(CN2CCN(c3ncccn3)CC2)cc1,25.1µM*,-30.8%,4.47µM*,10.4%,?
CN1CCN(C(=S)NC(=O)c2ccccc2Cl)CC1,50.1µM*,-8.6%,-10.3%,.,-23.0%
CSc1nc(-c2ccccc2)nc(NC(=O)c2ccccc2)c1C(C)=O,-2.2%,20.1%,-11.0%,-16.8%,-2.7%
O=C(Nc1nc2c(s1)COc1ccccc1-2)c1cccs1,44.7µM*,30.8%,-4.1%,.,-2.6%
CC(C)(C)OC(=O)N1CCC(c2c(C(=O)N3CCN(c4ccccn4)CC3)cnn2-c2cccc(F)c2)CC1,-23.2%[59 µM],13.5%,-18.1%,.,3.3%[57.1 µM]
Oc1ccc(N2CCN(CC(O)c3ccccc3)CC2)cc1 (stereo not given),8.91µM*,?,56.2µM*,.,-34.6%
CCCNC(=O)Cn1nc(-c2ccc(C)c(C)c2)c2cnc3ccc(OC)cc3c21,-5.0%[59 µM],9.6%,-18.7%,.,-25.7%
CN(C)CCn1c(=O)n(Cc2ccco2)c(=O)c2c3c(sc21)CCCCC3,?,9.2%,?,-9.8%,?
CCCCN(CC)CCNC(=O)C1CCCN(c2ncnc3onc(C)c23)C1 (stereo not given),-26.4%[59 µM],29.4%,-1.3%,.,7.9%[57.1 µM]
CC(C)N1CCN(C(=O)c2ccc([N+](=O)[O-])cc2)CC1,.,?,79.4µM*,.,.
CCOc1ccc(/C=C(\C#N)C(=O)Nc2sc3c(c2C(=O)OC)C(C(=O)OC)CC3)cc1OC (stereo not given),1.41µM*,?,56.2µM*,.,50.1µM*
COc1ccccc1OCC(=O)N1CCCCCCC1,.,44.1%,-9.6%,-2.7%,-2.3%
CC(=O)c1cccc(NC(=O)CCc2c(C)nc3c(-c4ccc(F)cc4)c(C)nn3c2C)c1,-25.7%[59 µM],19.3%,-14.5%,.,-3.9%
Cc1ccc2oc(-c3ccc(Cl)c(NC(=O)c4cc5ccccc5o4)c3)nc2c1,?,35.2%,5.5%,.,2.9%
CN(CC(=O)NCc1ccc(Cl)cc1)S(=O)(=O)c1cccc2cccnc12,12.4%,21.9%,-10.3%,.,-4.9%
Cc1ccc(CNC(=O)CN2N=C(c3ccccc3)CCC2=O)cc1,4.9%[59 µM],21.6%,-7.6%,.,0.8%
O=C(OC1CCOC1=O)c1ccc2ncsc2c1 (stereo not given),28.2µM*,35.1%,-3.2%,-13.2%,2.6%

# Bioassay records from PubChem.
